Source: PubChem (National Center for Advancing Translational Sciences (NCATS))
HT1080NT lethal: kills 2HG-producing HT-1080-NT fibrosarcoma cells. Potency, µM (highest dose often 46.1 µM), most hits filed as cytotoxic. HT-1080-NT fibrosarcoma viability, CellTiter-Glo ATP luminescence, 48 h. AID 686970. actives 1.6% (n = 360,000);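 also: NT is the 2HG producing partner of a matched IDH1 knockdown line; nearly all actives have a fitted effect of over 55% in size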
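Luminescent CellTiter-Glo readout after 48 hours of compound exposure at 37 degrees C defined viability of HT-1080-NT cells. Activity was normalized to DMSO wells and cell-free media wells; concentration-response curves were fitted and assigned curve classes.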
IL1B secr inh: inhibitors of inflammasome signaling (IL-1 beta secretion) | THP-1 LPS/ATP IL-1B secretion, AlphaLISA, 16 h; stronger effect = lower value | activity change, % at 57.5 µM | actives 4.7% (n = 360,000) | AID 743279; in the data active = activity change below about -50%; inconclusive = mostly about -30% to -49%
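THP-1 cells pretreated 1 hr with compounds (up to 57.5 uM final), then stimulated with LPS (250 ng/mL final) plus ATP (1.25 mM final); secreted IL-1B measured by AlphaLISA after 16 hr, decreased signal indicating inhibition.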
HT1080 IDH1KD tx: HT-1080 IDH1 knockdown cell toxicity (counter line); HT-1080 IDH1 knockdown viability, ATP luminescence, 48 h; Potency, µM (doses to about 46.1 µM), usual class: cytotoxic; actives 2% (n = 360,000); AID 686971
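CellTiter-Glo luminescence after 48 h compound exposure at 37 degrees C of IDH1-knockdown HT-1080 cells in 5% FBS RPMI. %Activity scaled between DMSO wells and cell-free media wells, with curves fitted and assigned curve classes.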
TDP1 cell CPT: DT40-hTDP1 cell growth loss with CPT; chicken DT40 Tdp1-/-;hTDP1 cells + 20 nM CPT, ATP luminescence, 48 h; AID 686979; actives 12% (n = 420,000); Potency, µM (doses to about 46.2 µM), hits mostly inhibitors; also: nearly all actives have a fitted effect of over 55% in size
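Cell growth measured by CellTiter-Glo luminescence after a minimum 48 h, 37 C compound exposure with 20 nM CPT in Tdp1-knockout DT40 cells stably expressing hTDP1, seeded 400/well; qHTS titration format.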
TDP1 cell noCPT: qHTS for Inhibitors of human tyrosyl-DNA phosphodiesterase 1 (TDP1): qHTS in cells in absence of CPT; DT40 Tdp1-/- hTDP1 cells, no CPT, ATP luminescence, 48 h; actives 15% (n = 420,000); Potency, µM (highest dose often 46.2 µM), hits mostly inhibitors; also: nearly all actives have a fitted effect of over 55% in size
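Compound effects on proliferation are scored in DT40 Tdp1-/-;hTDP1 cells in the absence of CPT. ATP levels (CellTiter-Glo luminescence) are recorded after a ≥48 hr, 37 °C incubation.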
ELG1 repair inh: inhibitors of ELG1-dependent DNA repair in HEK293T cells; HEK293T ELG1-luciferase reporter, luminescence, 16 h; DNA damage induced by 5-fluorouridine; Potency, µM (doses to about 46.1 µM), hits mostly inhibitors; actives 2.3% (n = 330,000); AID 504467; also: nearly all actives have a fitted effect of over 55% in size
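Cells (2,000 per well) received 5-fluorouridine plus test compound or DMSO and were incubated 16 hr at 37 °C, 5% CO2. Luciferase activity was read by luminescence 30 min after ONE-Glo addition; signal suppression marked inhibition of damage-induced ELG1 function.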
Hits are given with their value; – = inactive; ? = inconclusive; · = not tested or not shown; [ ] = another dose, or the depositor's remark. Shown are actives, neighbours in structure and some others; about 19% of the full set was active somewhere. Unless noted, calls follow the shape of the dose curve; as a rule, active = well fitted curve in the direction sought with a large enough effect; inconclusive = small, poorly fitted or top-dose-only effect, or another doubt; inactive = no such curve, though single readings can be large; an effect the other way counts as inactive or inconclusive.

SMILES	HT1080NT lethal	IL1B secr inh	HT1080 IDH1KD tx	TDP1 cell CPT	TDP1 cell noCPT	ELG1 repair inh
CN1CCN(c2nc3c(c(=O)n(C)c(=O)n3C)n2CCSc2nnnn2-c2ccccc2)CC1	–	–	–	–	–	–
CCCCCS(=O)(=O)c1oc(-c2cccs2)nc1S(=O)(=O)c1ccc(C)cc1	·	·	·	4.6µM	3.7µM	·
COC(=O)C[C@H]1c2cc(F)cc(F)c2S(=O)(=O)N1C1CCN(Cc2ccccc2)CC1	–	–	–	9.2µM	6.51µM	·
CC1=C(C(=O)Nc2ccccc2C)C(c2cccs2)n2nc(SCc3cc(C)ccc3C)nc2N1 (stereo unspecified)	·	·	·	?	5.8µM	·
COc1ccccc1CN1CC2(CCN(C(=O)c3ccncc3)CC2)C1	·	·	·	–	–	·
Nc1ncccc1C(=O)OCC(=O)N1CCN(S(=O)(=O)c2ccc(Cl)cc2)CC1	–	–	–	?	?	9.2µM
Cc1ccc(O)c(C(=O)c2cc(C#N)c(=O)n(C(C)c3ccccc3)c2)c1 (stereo unspecified)	–	–	–	?	14.6µM	?
O=C(c1cccc(F)c1)N1CCC[C@@]2(CCN(Cc3nccs3)C2)C1	·	·	·	–	–	·
CCCC1(c2ccccc2)NC(=O)N(CC(=O)Nc2cc(OC)cc(OC)c2)C1=O (stereo unspecified)	–	–	–	–	?	–
O=C(c1ccc2c(c1)OCCO2)N(Cc1cccnc1)c1nc2c(Cl)cccc2s1	·	·	·	?	23µM	·
Cc1ccc(CS(=O)(=O)c2ncc(Cl)c(C(=O)Nc3ccc(OC(F)F)cc3)n2)cc1	16µM	-103	?	3.7µM	3.7µM	?
COc1ccc(N(C(=O)c2snc(C(N)=O)c2N)C(C(=O)NC2CCCCC2)c2ccc(C)o2)c(OC)c1 (stereo unspecified)	–	–	–	12µM	21µM	–
Cc1cc(=O)oc2cc(NC(=O)c3cc([N+](=O)[O-])ccc3N3CCOCC3)ccc12	–	–	–	–	–	–
Cc1ccc(NC(=O)CCn2c(=O)c3cccn3c3ccccc32)cc1Cl	·	·	·	18.4µM	23.1µM	·
CCN(CCn1cccn1)Cc1cn[nH]c1-c1ccc(-c2ccccc2)cc1	–	–	–	?	23µM	?
CCOc1ccccc1NC(=O)Cn1c(=O)n(Cc2ccc(C(=O)NCCCOC)cc2)c(=O)c2ccccc21	·	·	·	–	–	·
CC(C)Oc1ccc(/C=C/C(=O)NCC2COc3ccccc3O2)cc1 (stereo unspecified)	–	-72	–	–	?	–
O=C(NCCO)c1ccc(-c2ccc3nncn3c2)cc1	?	–	–	–	–	·
CCOC(=O)c1c(C)[nH]c(C)c1C(=O)CN1C(=O)NC(CC(C)C)C1=O (stereo unspecified)	–	–	–	10µM	?	–
CN1CCN(C(CNC(=O)C(=O)Nc2ccc(F)cc2)c2cccnc2)CC1 (stereo unspecified)	·	·	·	–	–	·
O=[N+]([O-])c1cc(C(F)(F)F)cc([N+](=O)[O-])c1NCCCN1CCOCC1	–	–	–	–	?	–
CC(C)Cn1c(N)c(C(=O)COC(=O)c2ccc(F)cc2)c(=O)n(C)c1=O	?	–	–	?	?	?
CCc1ccc2oc(-c3ccc(C)c(NC(=O)COc4ccc(Cl)cc4)c3)nc2c1	·	·	·	–	–	·
Cc1ccc(C(=O)Cn2nnc3ccccc32)cc1[N+](=O)[O-]	–	–	–	–	–	?
CCc1ccc(NC(=O)CCC(=O)c2ccccc2)cc1	–	–	–	–	–	–
SMILES	HT1080NT lethal	IL1B secr inh	HT1080 IDH1KD tx	TDP1 cell CPT	TDP1 cell noCPT	ELG1 repair inh
O=C(NCCc1ccccc1)C(=O)NCC(c1cccnc1)N1CCN(c2ccccc2)CC1 (stereo unspecified)	·	·	·	20.6µM	16.4µM	·
CCN(c1ccccc1)S(=O)(=O)c1ccc(NC(=O)c2cc(=O)c3cc(C)ccc3o2)cc1	·	·	·	–	–	·
CCOC(=O)c1sc(NC(=O)CCN2CCN(C)CC2)c(C(=O)OCC)c1C	20.6µM	–	?	?	?	?
CC(C)/C=C/CN1CCN(CCCc2ccccc2)C(CCO)C1 (stereo unspecified)	–	–	–	?	?	–
C=CCn1c(O)c(N=NC(=S)Nc2cccc(OC)c2)c2ccccc21	–	–	–	3.3µM	2.9µM	–
Cc1ccc(S(=O)(=O)N2C[C@H]3C(=O)C[C@@H]4C(=O)N(c5ccccc5)C(=O)[C@@H]4[C@@H]3C[C@H]2c2cccc(Cl)c2)cc1	–	–	–	–	–	·
CN(C)c1ccc(N=Nc2ccccc2C(=O)O)cc1	·	·	·	?	–	·
O=S1(=O)CCOC[C@H](Cc2ccccc2)N1Cc1cccc(Cl)c1	–	–	–	?	–	·
Cc1noc(C)c1COc1ccccc1C(=O)NCCc1ccc(Cl)cc1	–	-68.9	–	?	?	?
O=c1c2ccccc2sn1-c1ccccc1F	–	-107	?	2.6µM	2.9µM	·
Cc1ccc(C(=O)c2oc3ccccc3c2NC(=O)c2cc(-c3ccccc3)on2)cc1	·	·	·	–	–	·
CN1CCN(c2ncnc3sc(-c4ccccc4)cc23)CC1	–	-60	–	?	?	–
COc1ccccc1Cc1c(-c2ccco2)nc2c3ccccc3ccn12	?	–	?	23.1µM	16.4µM	·
CN(C)/C=N/c1c(C#N)cnn1-c1ccccc1	–	–	–	–	–	–
Cn1c(SCC(=O)NC2CCCCC2)nnc1C(F)(F)F	–	–	–	–	–	·
CN1OC[C@@H]2CN(Cc3ccc4c(c3)OCO4)[C@H](c3ccc(N4CCCCC4)cc3)C[C@@H]21	–	–	–	?	?	·
CC(Sc1nnc(Nc2ccccc2)s1)C(=O)NC1CCCc2ccccc21 (stereo unspecified)	–	–	–	?	23µM	?
COCc1nc2c([nH]1)c(=O)n(C)c(=O)n2CC(C)C	–	–	–	–	–	?
CCOC(=O)C1(Cc2cccc(F)c2)CCN(Cc2cnn(CC)c2)CC1	–	–	?	–	?	–
O=C(NCc1ccco1)/C(=C/c1ccc(F)cc1)NC(=O)c1ccccc1	–	–	–	–	–	–
Cc1ccc(-c2cn(-c3cccc(Cl)c3)c(S(=O)(=O)CC(=O)Nc3cccc(C)c3)n2)cc1	·	·	·	16µM	?	·
C[C@]12CCC3c4ccc(OC(=O)c5ccccc5)cc4CCC3C1CCC2=O (stereo partly specified)	·	·	·	–	–	·
